# TGFb inhibitor: inhibitors of TGF-b signaling; HepG2 CAGA-GFP TGF-b/SMAD3 reporter, GFP fluorescence, 18 h; TGF-beta stimulated, 500 pg/mL final; Potency, µM (titrated, usually from 46.1 µM), without a hit: at the top dose activity, negative = inhibition, hits mostly inhibitors; 1.2% of 410,000 active; AID 588855; further: on the % scale 0 is the no-effect control and ±100 the full control effect; nearly all actives have a fitted effect of over 65% in size
#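 Cell-based qHTS in HEPG2 carrying a CAGA-GFP Smad reporter; compounds added before 500 pg/mL final TGF-beta, 18 h incubation at 37 degrees C, GFP fluorescence quantified per cell by imaging cytometry.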
# S2 tox: cell viability loss in ATXN counter-screen | AID 651635 | Potency, µM (series often up to 56.7 µM), actives largely listed as cytotoxic | 0.49% of 400,000 active | S2 cells (HEK-293 line with an ATXN2-luciferase reporter) viability, CellTiter-Fluor protease fluorescence, 24 h; further: nearly all actives have a fitted effect of over 40% in size
# Nrf2 block: Nrf2 pathway inhibition; A549 ARE-Fluc reporter, luciferase luminescence, 18-24 h; Potency, µM (highest dose often 46 µM), inactives show top-dose activity change, negative = inhibition, hits mostly inhibitors; 2.1% of 360,000 active; further: on the % scale 0 is the no-effect control and ±100 the full control effect; nearly all actives have a fitted effect of over 60% in size
#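 Nrf2 function is reported as luminescence of an ARE-controlled luciferase in A549 cells. Compounds were tested at several concentrations, and a CellTiter-Fluor read on the same wells flagged cytotoxicity.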
# ATXN2 expr inh: ATXN2 expression inhibition; 0.72% of 360,000 active; Potency, µM (highest dose often 57 µM), inactives show top-dose activity change, negative = inhibition, usual class: inhibitors; HEK-293 ATXN2-luciferase reporter, luminescence, 24 h; AID 1745845; further: on the % scale 0 is the no-effect control and ±100 the full control effect; nearly all actives have a fitted effect of over 55% in size
#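 qHTS (up to 57 uM final) was run with 24 h compound exposure of reporter cells at 37 °C. Each well was multiplexed: SteadyGlo luminescence measured ATXN2-luciferase expression after a fluorogenic Gly-Phe-AFC viability readout (25 uM final).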
# A549 viability: A549 cytotoxicity, counter-screen for Nrf2 inhibitors | 0.16% of 390,000 active | A549 ARE-Fluc cells, CellTiter-Fluor viability, 18-24 h | Potency, µM (series often up to 46 µM), inactives show at the highest dose activity change, negative = cytotoxicity, actives largely listed as inhibitors | AID 504648; further: on the % scale 0 is the no-effect control and ±100 the full control effect
#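 A549 ARE_Fluc cells in 5% FBS OPTI-MEM were exposed to compounds in concentration-response for 18-24 h at 37 deg C. Viability was read by CellTiter-Fluor fluorescence (Ex 405/Em 525) after 30 min, before the luciferase read.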
# HepG2 viability: kills HepG2 cells in TGF-b inhibitor counter-screen; 0.76% of 410,000 active; Potency, µM (series often up to 46.1 µM), for the others: at the highest dose activity change, negative = cytotoxicity, most hits filed as cytotoxic; HepG2 CAGA-GFP viability, ATP luminescence, 18 h
#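 CellTiter-Glo luminescence gave cytotoxicity after 18 hours at 37 degrees C. The cells were HepG2 CAGA-GFP in 1% FBS DMEM, stimulated with 500 pg/mL TGF-beta after compound addition. %Activity was normalised to no-cell wells (complete cell-killing) and DMSO (no toxicity), and curves were fitted and classified.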
# * marks the source's active call; other numbers are inactive results; i = inactive; ? = inconclusive; . = no result given; [ ] = another dose, or the depositor's remark. A selection: hits, their analogues and other compounds. The true share with any hit is near 3.8%. The call rests on the fitted dose curve; in most records, active means well fitted curve in the direction sought with a large enough effect; inconclusive means small, poorly fitted or top-dose-only effect, or another doubt; inactive means no such curve, though single readings can be large; an effect the other way counts as inactive or inconclusive. Potency means the concentration at half of the fitted maximal effect.
SMILES,TGFb inhibitor,S2 tox,Nrf2 block,ATXN2 expr inh,A549 viability,HepG2 viability
CCOc1ccc(S(=O)(=O)NCCc2c(C)[nH]c3c(Cl)cccc23)cc1C,16µM*,i,-6%,?,-15%,18µM*
CCN1CCN(c2nc(SC)nc3sc4c(c23)CC(C)(C)OC4)CC1,10%,i,12%,19%,-1%,0%
CN(C)c1ccc(/C=C2\C(=O)/C(=C\c3ccc(N(C)C)cc3)c3ccccc32)cc1,5%,.,.,.,.,-11%
COc1ccccc1OCC(=O)NNc1c2ccccc2nc2ccccc12,?,?,21µM*,.,?,-46%
CC1CCN(C(=O)C(C)OC(=O)c2ccc(S(C)(=O)=O)c([N+](=O)[O-])c2)CC1 (stereo not drawn),10µM*,.,5%,.,-7%,-77%
COc1ccc(C2Nc3ccccc3C(=O)N2Cc2ccc(C(C)(C)C)cc2)cc1COc1ccc(NC(C)=O)cc1 (stereo not drawn),.,.,18µM*,.,-2%,.
CC1CCN(S(=O)(=O)c2ccc3nc(NCc4ccc(F)cc4)ccc3c2)CC1,13µM*,?,-119%,0%,?,-20%
Cc1cc(C)nc(NC(=NCCc2c[nH]c3ccccc23)NC(=O)C(C)(C)C)n1,13%,i,21µM*,0%,?,-5%
Cc1ccc(S(=O)(=O)N2CCN(C(=O)Cn3c(=O)cnc4ccccc43)CC2)cc1,-12%,i,-9%,-7%,0%,3%
CSc1cccc(Nc2ccc(S(=O)(=O)N3CCOCC3)cc2[N+](=O)[O-])c1,-18%,i,18µM*,.,-10%,-13%
CCc1ccc(NC(=O)CN2C(C(=O)OC)=C(c3ccccc3)c3ccccc3S2(=O)=O)cc1,-2%,i,16%,-5%,-7%,-18%
CSC(=Nc1ccccc1)N=C(SCc1ccccc1)N(C)C,5.6µM*,9.5µM*,?,?,?,7.1µM*
COc1cccc(-n2nnnc2SCC(=O)Nc2ccc(OC)cc2OC)c1,24%,i,-7%,-19%,-5%,11%
COc1ccc(Nc2nc(-c3sc(C)nc3C)cs2)cc1,?,?,-16%,.,-10%,-38%
Cc1cccc(C)c1NC(=O)c1oc2c(c1C)-c1nn(Cc3ccccc3)cc1CC2,0%,.,-7%,.,-7%,-27%
CCOc1ccccc1CNCc1cccn1-c1nnc(N2CCN(c3ccccc3)CC2)s1,?,?,-10%,18µM*,?,-83%
Cc1ccccc1S(=O)(=O)Cc1ccc(C(=O)N2CCN(c3cccc(Cl)c3)CC2)o1,-22%,?,18µM*,?,-23%,-24%
COc1cccc(Cn2nnc(C(=O)NCc3ccc(Cl)cc3Cl)c2N)c1,5%,i,7%[9.27 µM],0%,-20%,6%
O=C(O)c1cccc(COc2ccc(CO)cc2Cl)c1,-11%,i,?,0.28µM*,-5%,-24%
O=C(Cc1ccc(NC(=O)N2CCCCc3ccccc32)cc1)NCc1ccccc1,0%,i,.,2%,-2%,-4%
O=C(Nc1nc2cc(Cl)ccc2s1)C1CCCN(S(=O)(=O)c2cccc3cccnc23)C1 (stereo not drawn),?,?,?,18µM*,-16%,17%
COc1ccc2c(-c3ccc(OCCN4CCCCC4)cc3)c(-c3ccccc3OC)sc2c1,?,.,-2%,?,0%,13µM*
O=C(Nc1ccc(N2CCN(C(=O)c3ccco3)CC2)cc1)c1ccco1,0%,i,6%,51%,-6%,6%
Cc1nc2ccc(S(=O)(=O)N(C)CC(=O)Nc3ccc(Br)c(C)c3)cc2s1,.,.,-12%,.,-2%,6%
CCOC(=O)[C@]12CCCC=C1N(Cc1ccc(Cl)cc1Cl)C(=O)[C@H](CC(=O)NCCc1ccccc1OC)C2,.,?,.,0%,.,.
COc1ccc(S(=O)(=O)N2CCN(C(=O)CCCN3C(=O)NC4(CCCC4)C3=O)CC2)cc1,-5%,i,-1%,-5%,1%,-2%
COc1ccc(-n2ncc(Cl)c(Cl)c2=O)cc1,?,3.8µM*,?,?,?,-30%
